Where “and” joins values, the source holds several entries; their conditions need not be identical. Equal entries are not always repeated. The panel holds about 83,000 compounds, 20% with a hit somewhere; the sample as a whole holds those more often.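 Compound tested at a single concentration for 48 hours in 96-well plates; a percent growth value below 10 was scored as active.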 Calls of active or inactive are those of the source.
Test system: OVCAR-3 ovarian
Test: NCI-60 one-dose screen, 48 h (100 = growth as untreated, 0 = no growth, -100 = all killed)
Details: 10 µM unless noted

Row | Compound | growth
1 | OCCCc1ccccc1 | 109% (inactive)
2 | S=c1nn[nH]n1C1CCCCC1 | 104% (inactive)
3 | CC1=CC(=O)C=CC1=Nc1ccc(N(C)C)cc1 | 69.4% (inactive) and -93.6% (active)
4 | Nc1nc(=S)c2[nH]cnc2[nH]1 | -20.3% (active) and 11.4% (inactive)
5 | O=c1[nH]c(=S)[nH]n1C(=S)n1[nH]c(=S)[nH]c1=O | 110% (inactive)
6 | CN(C)C(=N)N=C(N)N | 118% (inactive) and 113% (inactive)
7 | COc1ccc2nccc(Cl)c2c1 | 102% (inactive)
8 | COc1ccc(CCn2cnn3c(=O)c4ccccc4nc3c2=O)cc1OC | 103% (inactive) and 115% (inactive)
9 | N=C(N=C(N)N)N1CCOCC1 | 114% (inactive) and 107% (inactive)
10 | N#CC(=S)Nc1ccc(Cl)c(Cl)c1 | 7.39% (active)
11 | O=C1C(=O)c2ccccc2C(O)=C1CC=C(Cl)Cl | 65.8% (inactive) and 67.1% (inactive)
12 | CCOC(=O)C1=C(C)NC(C)=C(C(=O)OCC)C1 | 102% (inactive) and 114% (inactive)
13 | COc1ccc(CCO)cc1 | 111% (inactive)
14 | COc1ccc(/C=N/Nc2nc3ccccc3s2)cc1 | 86.4% (inactive)
15 | Nc1ccccc1SC1CC(=O)N(c2ccc(I)cc2)C1=O (configuration not stated) | 87.1% (inactive)
16 | Clc1ccc2c(c1)N(C1CCCN(Cc3ccccc3)C1)c1ccccc1S2 (configuration not stated) | 53.3% (inactive)
17 | COc1ccc([N+](=O)[O-])cc1OC | 113% (inactive) and 114% (inactive)
18 | NC(=O)Cc1nc(O)cc(=O)[nH]1 | 109% (inactive)

Row | Compound | growth
19 | N=C(N)N1CCc2ccccc2C1 | 104% (inactive) and 101% (inactive)
20 | Clc1ccc2sc(-c3ccccc3)nc2c1 | 98.6% (inactive)
21 | COc1cc2oc3cc(=O)cc4oc(-c5ccccc5)cc(c2c2c1CCC(c1ccccc1)O2)c43 (configuration not stated) | 106% (inactive)
22 | CC(C)(C)C1=CC(=O)C(C(C)(C)C)=CC1=O | 111% (inactive) and 110% (inactive)
23 | Oc1ccc(O)c(-c2ccccc2)c1 | 20.5% (inactive)
24 | COc1ccc(CCl)c(C)c1OC | 105% (inactive)
25 | CCNC1=CC(=O)c2ncccc2C1=O | 1.49% (active)
26 | O=C1C=CC(=O)N1Cc1ccco1 | 113% (inactive)
27 | CC(C)=NOC(C)C(=O)O (configuration not stated) | 114% (inactive)
28 | Cc1cc2nc3ccc(=[N+](C)C)cc-3sc2cc1N | -15.2% (active) and -44% (active)
29 | c1ccc2c[n+](Cc3ccc4ccccc4n3)ccc2c1 | 62.1% (inactive)
30 | COc1cc([C@@H]2c3cc4c(cc3[C@H](O)[C@H]3COC(=O)[C@@H]23)OCO4)cc(OC)c1OC | 29% (inactive) and -49.9% (active)
31 | NNC(=O)Nc1ccccc1 | 105% (inactive)
32 | Cc1nc2c(=O)[nH]c(=S)[nH]c2[nH]c1=O | 118% (inactive) and 111% (inactive)
33 | Oc1cccnc1CN1CCOCC1 | 118% (inactive) and 110% (inactive)
34 | O=C1c2ccccc2CN1c1ccccc1 | 108% (inactive)
35 | COC1C(OC(N)=O)C(O)C(Oc2ccc3c(O)c(NC(=O)c4ccc(O)c(CC=C(C)C)c4)c(=O)oc3c2C)OC1(C)C (configuration not stated) | 97.3% (inactive) and 90.6% (inactive)
36 | C/C=C/C(=O)OCCCCCCCCCCCC | 106% (inactive)

Test system: HS 578T breast
Test: as above
Details: 10 µM unless noted

Row | Compound | growth
37 | OCCCc1ccccc1 | 106% (inactive)
38 | S=c1nn[nH]n1C1CCCCC1 | 95.7% (inactive)
39 | CC1=CC(=O)C=CC1=Nc1ccc(N(C)C)cc1 | 109% (inactive)
40 | Nc1nc(=S)c2[nH]cnc2[nH]1 | 54.1% (inactive)
41 | O=c1[nH]c(=S)[nH]n1C(=S)n1[nH]c(=S)[nH]c1=O | 98.5% (inactive)
42 | CN(C)C(=N)N=C(N)N | 144% (inactive)
43 | COc1ccc2nccc(Cl)c2c1 | 103% (inactive)
44 | COc1ccc(CCn2cnn3c(=O)c4ccccc4nc3c2=O)cc1OC | 98.3% (inactive) and 115% (inactive)
45 | N=C(N=C(N)N)N1CCOCC1 | 105% (inactive) and 100% (inactive)
46 | N#CC(=S)Nc1ccc(Cl)c(Cl)c1 | -7.34% (active)
47 | O=C1C(=O)c2ccccc2C(O)=C1CC=C(Cl)Cl | 82.3% (inactive) and 87.2% (inactive)
48 | CCOC(=O)C1=C(C)NC(C)=C(C(=O)OCC)C1 | 101% (inactive) and 94% (inactive)
49 | COc1ccc(CCO)cc1 | 98.2% (inactive)
50 | COc1ccc(/C=N/Nc2nc3ccccc3s2)cc1 | 105% (inactive)
51 | Nc1ccccc1SC1CC(=O)N(c2ccc(I)cc2)C1=O (configuration not stated) | 88.6% (inactive)
52 | Clc1ccc2c(c1)N(C1CCCN(Cc3ccccc3)C1)c1ccccc1S2 (configuration not stated) | 14.4% (inactive)
53 | COc1ccc([N+](=O)[O-])cc1OC | 112% (inactive) and 132% (inactive)
54 | NC(=O)Cc1nc(O)cc(=O)[nH]1 | 91.9% (inactive)

Row | Compound | growth
55 | N=C(N)N1CCc2ccccc2C1 | 85.9% (inactive) and 98.4% (inactive)
56 | Clc1ccc2sc(-c3ccccc3)nc2c1 | 68.7% (inactive)
57 | COc1cc2oc3cc(=O)cc4oc(-c5ccccc5)cc(c2c2c1CCC(c1ccccc1)O2)c43 (configuration not stated) | 65.7% (inactive)
58 | CC(C)(C)C1=CC(=O)C(C(C)(C)C)=CC1=O | 104% (inactive)
59 | Oc1ccc(O)c(-c2ccccc2)c1 | 76.5% (inactive)
60 | COc1ccc(CCl)c(C)c1OC | 105% (inactive)
61 | CCNC1=CC(=O)c2ncccc2C1=O | -15.9% (active)
62 | O=C1C=CC(=O)N1Cc1ccco1 | 117% (inactive)
63 | CC(C)=NOC(C)C(=O)O (configuration not stated) | 108% (inactive)
64 | Cc1cc2nc3ccc(=[N+](C)C)cc-3sc2cc1N | 41.1% (inactive) and -0.376% (active)
65 | c1ccc2c[n+](Cc3ccc4ccccc4n3)ccc2c1 | 86.2% (inactive)
66 | COc1cc([C@@H]2c3cc4c(cc3[C@H](O)[C@H]3COC(=O)[C@@H]23)OCO4)cc(OC)c1OC | -47.7% (active)
67 | NNC(=O)Nc1ccccc1 | 105% (inactive)
68 | Cc1nc2c(=O)[nH]c(=S)[nH]c2[nH]c1=O | 102% (inactive)
69 | Oc1cccnc1CN1CCOCC1 | 115% (inactive) and 105% (inactive)
70 | O=C1c2ccccc2CN1c1ccccc1 | 115% (inactive)
71 | COC1C(OC(N)=O)C(O)C(Oc2ccc3c(O)c(NC(=O)c4ccc(O)c(CC=C(C)C)c4)c(=O)oc3c2C)OC1(C)C (configuration not stated) | 89.4% (inactive) and 102% (inactive)
72 | C/C=C/C(=O)OCCCCCCCCCCCC | 107% (inactive)

— PubChem BioAssay (NCI)
